DRD3 antagonist = blocks the human D3 dopamine receptor; P35462; D3R cells, DiscoveRx beta-arrestin luminescence, antagonist mode; active compounds read low; max response, negative = inhibition, %; 360,000 tested, 2.5% active; in the data active means max response below about -50%; inconclusive means no clear call, values can overlap the other calls; further: on the % scale 0 is the no-effect control and ±100 the full control effect
Target sequence (P35462 whole entry, looked up): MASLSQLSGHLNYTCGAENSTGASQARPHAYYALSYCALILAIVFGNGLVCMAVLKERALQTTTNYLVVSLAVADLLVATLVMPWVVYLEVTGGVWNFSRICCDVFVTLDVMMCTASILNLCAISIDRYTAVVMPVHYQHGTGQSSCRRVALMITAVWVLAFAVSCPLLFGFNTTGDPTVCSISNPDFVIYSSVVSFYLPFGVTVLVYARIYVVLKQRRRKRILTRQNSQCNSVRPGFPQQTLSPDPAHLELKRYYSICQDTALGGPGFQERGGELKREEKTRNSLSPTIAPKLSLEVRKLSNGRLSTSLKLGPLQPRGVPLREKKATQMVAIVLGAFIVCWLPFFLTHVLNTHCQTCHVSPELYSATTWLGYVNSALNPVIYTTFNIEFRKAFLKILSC
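Cells plated overnight at 1500 cells/well, then exposed to library compounds with dopamine controls for 90 minutes at 37 degrees C. DiscoveRx reagent added for 30–60 minutes at room temperature; luminescence read, quantitative HTS format.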
D3 ag = agonists of human D3 dopamine receptor; P35462; D3R DiscoveRx beta-arrestin cells, luminescence, 90 min; max activation, %; 410,000 tested, 0.58% active; AID 652048; in the data active means max activation above about 30%; further: 0% is about no effect
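Cells at 1500/well, incubated overnight, then treated with pinned compounds (dopamine as control) for 90 min at 37 degrees C. DiscoveRx reagent added for 30 - 60 minutes at room temperature; luminescence read.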
ATXN2 expr inh = ATXN2 expression inhibition | HEK-293 ATXN2-luciferase reporter, luminescence, 24 h | Potency, µM (titrated, usually from 57 µM), for inactives: at the top dose activity change, negative = inhibition, most hits filed as inhibitors | 360,000 tested, 0.72% active; further: potency means the concentration at half of the fitted maximal effect; on the % scale 0 is the no-effect control and ±100 the full control effect; nearly all actives have a fitted effect of over 55% in size
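ATXN2-luciferase reporter cells (luciferase flanked by upstream and downstream ATXN2 gene portions) were treated 24 h at 37 °C with compounds at up to 57 uM. SteadyGlo luminescence gave expression; GF-AFC fluorescence gave viability.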
HepG2 viability = HepG2 cytotoxicity, counter-screen for TGF-b inhibitors | HepG2 CAGA-GFP viability, ATP luminescence, 18 h | Potency, µM (titrated, usually from 46.1 µM), without a hit: at the top dose activity change, negative = cytotoxicity, actives largely listed as cytotoxic | 410,000 tested, 0.76% active | AID 588856; further: potency means the concentration at half of the fitted maximal effect
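HepG2 CAGA-GFP cells (1000/well, DMEM with 1% FBS) received compound, then TGF-beta at 500 pg/mL final, and were incubated 18 hours at 37 degrees C. Viability was read by CellTiter-Glo luminescence. Media-only wells were set as complete cell-killing and DMSO as no toxicity.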
ATXN viability = cell viability loss in ATXN counter-screen; S2 cells (HEK-293 line with an ATXN2-luciferase reporter) viability, CellTiter-Fluor protease fluorescence, 24 h; Potency, µM (highest dose often 56.7 µM), hits mostly cytotoxic; 400,000 tested, 0.49% active; AID 651635; further: potency means the concentration at half of the fitted maximal effect; nearly all actives have a fitted effect of over 40% in size
TGFb inhibitor = blocks TGF-b signaling. HepG2 CAGA-GFP TGF-b/SMAD3 reporter, GFP fluorescence, 18 h; TGF-beta stimulated, 500 pg/mL final. 410,000 tested, 1.2% active. Potency, µM (titrated, usually from 46.1 µM), for the others: at the highest dose activity, negative = inhibition, usual class: inhibitors; further: potency means the concentration at half of the fitted maximal effect; on the % scale 0 is the no-effect control and ±100 the full control effect; nearly all actives have a fitted effect of over 65% in size
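HEPG2 CAGA-GFP cells (1000/well, DMEM with 1% FBS) were pre-incubated 2 h at 37 degrees C, given compound by pin tool, then stimulated with TGF-beta at 500 pg/mL final for 18 h before per-cell GFP fluorescence imaging.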
Starred values were filed as active, the others as inactive; i = inactive; ? = inconclusive; nt = no result shown; [ ] = remark or other dose. An excerpt weighted towards active compounds, which were near 4.7% of everything screened. Unless noted, the call rests on the fitted dose curve; in most records, active means well fitted curve in the direction sought with a large enough effect; inconclusive means small, poorly fitted or top-dose-only effect, or another doubt; inactive means no such curve, though single readings can be large; an effect the other way counts as inactive or inconclusive.

SMILES | DRD3 antagonist | D3 ag | ATXN2 expr inh | HepG2 viability | ATXN viability | TGFb inhibitor
CCN(CC)CCNc1ccc(C)c2sc3ccc(O)cc3c(=O)c12 | -11 | -7 | ? | 14µM* | nt | ?
Nc1c(Br)cc(C=O)cc1Br | nt | nt | nt | -5% | nt | 4%
COc1ccc(OCC(=O)N/N=C/c2cccc3cccnc23)cc1 | -2 | 3 | ? | -11% | i | 3%
CCOC(=O)c1ccccc1NC(=O)c1sc2ncn(CC)c(=O)c2c1C | nt | 4 | 9% | -22% | i | -29%
COc1cc(/C=N/OCC(=O)NC23CC4CC(CC(C4)C2)C3)ccc1OCc1ccccc1 | 8 | -2 | 13% | 4% | i | 20µM*
CCN(CC)CCNC(=O)c1nn(-c2ccc(Cl)cc2)c2c1CCc1cc(OC)ccc1-2 | -8 | -17 | ? | 14µM* | ? | ?
COc1ccc(-c2n[nH]c(C)c2-c2cnn(-c3ccccc3)c2)c(O)c1C | 5 | -1 | ? | -104% | i | 13µM*
CC(C)C[C@H](NC(=O)[C@H](Cc1ccccc1)n1c(=O)[nH]c2ccccc2c1=O)C(=O)N1CCC(C(=O)O)CC1 | -12 | -7 | -3% | -7% | i | -24%
O=C(CCl)Nc1cccc(S(=O)(=O)N2CCCCCC2)c1 | -26 | -6 | ? | -65% | 25µM* | ?
CCS(=O)(=O)N1CCc2cc(C(=O)N3CCN(c4cccc(C(F)(F)F)c4)CC3)ccc21 | nt | -1 | ? | -32% | ? | 11µM*
COC(=O)C1CCCCN1Cc1ccc2c(c1)CN(C1CCSCC1)CCO2 (configuration not stated) | nt | nt | nt | nt | i | nt
CCC(C)(C)C1CCc2[nH]nc(C(=O)NN)c2C1 (configuration not stated) | -1 | -7 | -1% | 3% | i | -22%
C/C(=N\NC(=O)c1ccc(F)cc1)c1ccccn1 | -113* | -17 | nt | -44% | ? | 1.1µM*
COc1cc(C(=O)N/N=C/c2cc([N+](=O)[O-])cs2)cc(OC)c1OC | -50* | -18 | 1% | -5% | i | -23%
Cc1cccc(Nc2nnc(-c3ccc(C)c(S(=O)(=O)N4CCOCC4)c3)c3ccccc23)c1 | nt | -12 | -2% | -7% | i | ?
COc1ccc(OCC(O)CN2CCN(c3ncccn3)CC2)cc1 (configuration not stated) | ? | 31* | -10% | 32% | ? | 3%
COCC1CCCN(Cc2cn(-c3ccccc3F)nc2-c2cc(C)sc2C)C1 (configuration not stated) | -71* | -17 | nt | -100% | nt | ?
CC(COc1ccccc1)NC(C)C(O)c1ccc(O)cc1 (configuration not stated) | -87* | -71 | 3% | 3% | i | 2%
CN(C)c1ccc(C2=Cc3ccccc3C2)cc1 | nt | nt | nt | -5% | nt | ?
CCOC(=O)c1scc(-c2ccc(C)cc2)c1S(=O)(=O)Nc1cccc(CC)c1 | nt | -8 | -7% | -26% | i | -52%
O=C(NNC1=C(C(=O)C(F)(F)F)CCC1)c1ccccc1Cl | 90 | 8 | ? | -39% | ? | -1%
O=[N+]([O-])c1cc(C(F)(F)F)cc([N+](=O)[O-])c1NCCNC(=S)Nc1ccc(Cl)c(Cl)c1 | -17 | -8 | ? | 11µM* | nt | 11µM*
Oc1cccc2ccc(/C=C/c3c(F)cccc3Cl)nc12 | ? | -1 | -13% | -10% | i | ?
CCN(C(=O)COc1ccc(C(C)=O)cc1)c1cccc2ccccc12 | -72* | -7 | 2% | -34% | i | -16%
CCOc1ccccc1N1CCN(CC(O)COCc2cccs2)CC1 (configuration not stated) | -85* | -25 | -2% | 4% | i | -2%
SMILES | DRD3 antagonist | D3 ag | ATXN2 expr inh | HepG2 viability | ATXN viability | TGFb inhibitor
COc1ccc(C(NC(=O)c2cccnc2)c2cc(Cl)c3cccnc3c2O)cc1OC (configuration not stated) | 31 | 3 | 16µM* | -102% | i | ?
CCCc1ccc(OCC(O)CN2CCN(c3ccccn3)CC2)cc1 (configuration not stated) | -17 | 62* | -16% | -15% | i | -6%
CN(C)c1ccc(CNC(=O)C2(C)Cc3c(-c4cccc(C(F)(F)F)c4)ccnc3O2)cc1 (configuration not stated) | -84* | -12 | -19% | -20% | i | ?
Cc1ccc(NC(=O)COc2ccccc2C(=O)Nc2ccccc2)cc1 | nt | nt | nt | -5% | nt | -1%
CCc1cccc(OCCCCNCCCOC)c1 | -79* | -39 | -10% | -9% | i | 10%
COc1ccc(C(=O)Nc2ccc(N3CCN(C)CC3)cc2)cc1 | -25 | -1 | nt | -4% | ? | -3%
COc1ccc(CC(=O)N2CCc3cc(OC)c(OC)cc3C2COc2ccc(F)cc2)cc1 (configuration not stated) | nt | 2 | -18% | -33% | i | -25%
CCSc1n[nH]c2nc3c(c(=O)n12)C1(CCCC1)Cc1ccccc1-3 | ? | -8 | 0% | -7% | nt | -5%
CCCc1cnc(NCCNCC(O)COc2ccc(Cl)c(Cl)c2)nc1 (configuration not stated) | ? | -25 | ? | 20µM* | ? | ?
Cc1ccc(C(=O)N2CCOc3ccc(CN4CCN(Cc5ccccn5)CC4)cc3C2)cc1 | nt | nt | nt | nt | i | nt
O=C(NC(c1ccc(Cl)cc1)c1ccsc1)C1CCN(CCOc2ccc(Cl)cc2)CC1 (configuration not stated) | -84* | -16 | ? | -108% | ? | ?
O=C(O)c1ccccc1C(=O)Nc1ccc(-c2ccccc2)cc1 | nt | nt | 22% | nt | nt | nt
CCN(CC)CCCNC(=S)Nc1ccc(Br)cc1 | -19 | -11 | -7%[11.3 µM] | -21% | i | -21%
O=C1NC[C@@H](CCCCN2C[C@H](Cc3ccccc3)N(CC3CCCCC3)C(=O)C2=O)N(CC2CCCCC2)C1=O | 43 | -4 | -8% | nt | 14µM* | nt
COc1ccc(CCNC(=O)CN(c2ccccc2)S(=O)(=O)N(C)C)cc1 | nt | -17 | -26% | 5% | ? | -2%
CC(=O)N1CCc2c(sc(NC(=O)CSc3ccccc3)c2-c2nc3ccccc3s2)C1 | nt | -3 | nt | -7% | nt | -22%
